# Source: PubChem
# Pf growth 96h: P. falciparum growth inhibition at 96 hour, primary screen for plastid delayed-death inhibitors; Potency, µM (highest dose often 28.7 µM), without a hit: at the highest dose activity change, negative = inhibition, hits mostly inhibitors; 320,000 tested, 6.9% active; P. falciparum luciferase reporter growth, 96 h; note: % is set by controls: 0 for no effect and ±100 for the full control effect
#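 Cell-based qHTS: luciferase-tagged P. falciparum in erythrocytes (2% hematocrit, 0.05% parasitemia final) incubated with compounds for 96 hours, 37 C, 5% CO2; luciferase detection reagent then added and luminescence measured.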
# Pf growth 48h: P. falciparum growth inhibition at 48 hours (one generation); 310,000 tested, 5.9% active; Potency, µM (titrated, usually from 28.7 µM), inactives show at the top dose activity change, negative = inhibition, hits mostly inhibitors; P. falciparum luciferase growth in erythrocytes, 48 h; AID 504832; note: % is set by controls: 0 for no effect and ±100 for the full control effect
#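 Luciferase-expressing P. falciparum in infected erythrocytes (2% hematocrit, 0.1% parasitemia final) in RPMI 1640/0.5% Albumax were exposed to compound for 48 hours at 37 C, 5% CO2; growth read as luminescence.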
# NS1 function inh: inhibitors of influenza NS1 protein function. Potency, µM (series often up to 46.1 µM), for the others: at the highest dose activity, positive = more growth. 270,000 tested, 0.4% active; calls by dose curve; note: actives are rising curves; nearly all actives have a fitted effect of over 50% in size
#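 OD600 was taken as the measure of yeast growth restored by compound in an NS1-expressing S. cerevisiae strain. Cells had been washed out of glucose medium and diluted 1:100 into galactose -URA medium, pH 6.0.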
# SARS PLpro yeast: inhibitors of SARS-CoV papain-like protease in yeast; S. cerevisiae expressing SARS-CoV PLpro, growth rescue; 330,000 tested, 0.19% active; AID 485353; Potency, µM (titrated, usually from 32.9 µM), without a hit: top-dose activity, positive = growth rescue, actives largely listed as activators; calls by dose curve; note: 0% is about no effect; nearly all actives have a fitted effect of over 55% in size
# * = called active by the depositor; ? = inconclusive; nt = no result given; [ ] = dose if it differs, or a comment. This is a sample that favours compounds with a hit; in the whole collection about 10% have one here. Unless noted, calls come from the whole dose curve; as a rule, active = well fitted inhibition curve with a large enough effect; inconclusive = small, poorly fitted or top-dose-only effect, or another doubt; inactive = no such curve, though single readings can be large or run the other way. Potency is the fitted concentration of half-maximal effect.
SMILES,Pf growth 96h,Pf growth 48h,NS1 function inh,SARS PLpro yeast
CCCCn1nc(C(=O)Nc2ccc(-n3cnnn3)cc2)c2ccccc2c1=O,?,-22%,nt,-7%
COc1ccc(NC(=O)CSc2nnnn2C2CC3C=CC2C3)cc1 (stereo not drawn),?,?,-2%,-2%
Cc1c(C(=O)NCCN2CCCC(O)C2)oc2c(F)cccc12 (stereo not drawn),-20%,36%,7%,-4%
O=C(NC1(C(F)(F)F)NC(=O)N(Cc2cccnc2)C1=O)c1ccccc1 (stereo not drawn),13%,7%,4%,0%
CCOC(=O)Cn1cc(C#N)c2cccc(CC)c21,0.74µM*,?,-2%,0%
O=C(Nc1ccc2c(c1)C(=O)NC2=O)c1ccc2ncsc2c1,192%,155%,7%,0%
O=C(NN=C(Cc1ccccc1)Cc1ccccc1)c1ccc(F)cc1,13µM*,-32%,-5%,-13%
COc1ccc(CN(C)C(=O)c2ccc(NC(=O)CC3SC(N4CCCC4)=NC3=O)cc2)c(OC)c1OC (stereo not drawn),5.9µM*,?,nt,3%
C#Cc1ccc([C@@H]2C=C(C(=O)Nc3ccccc3)O[C@H](OCC)[C@H]2CCCO)cc1,1.9µM*,?,-1%,-2%
COc1ccc(CNC(=O)CN(C)S(=O)(=O)c2ccc3c(c2)OCCO3)cc1OC,?,?,nt,-1%
O=C(COc1ccccc1-c1ccccc1)NCc1cccc(Cl)c1,13µM*,?,4%,-49%
C=CCN1C(=O)/C(=C\c2ccc(OC(=O)c3ccco3)c(OC)c2)SC1=S,?,-26%,nt,-1%
CCCOc1ccc(C2=NNC(=O)CC2)cc1,66%,11%,-1%,-1%
CC1(C)Cc2c(cnn2-c2ccc(F)cc2)C(NC(=O)CCCN2CCCCC2=O)C1 (stereo not drawn),13µM*,-25%,7%,-2%
CC(Oc1cc2oc(=O)c3c(c2cc1Cl)CCC3)C(=O)NCc1ccccn1 (stereo not drawn),7%,25%,-17%,-14%
Cc1ccccc1C(=O)OCC(=O)NCC1COc2ccccc2O1 (stereo not drawn),37%,-7%,nt,1%
Cn1c(C(=O)NCCCN2CCN(c3ccccc3F)CC2)cc2c(=O)n(C)c3ccccc3c21,9.3µM*,nt,-38%,4%
CC(C)OCCCNC(=O)COc1ccc2oc3c(c2c1)CCCC3,4.1µM*,-19%,-36%,-11%
FC(F)(F)c1cccc(NC(=S)NNC(=S)Nc2cccc(C(F)(F)F)c2)c1,?,?,-61%,-7%
CCOc1cc(CNCCc2ccc(S(N)(=O)=O)cc2)ccc1OCc1ccc(Cl)cc1,?,9.3µM*,10%,?
CCc1ccc(-c2cc(C)no2)cc1S(=O)(=O)NCCCN1CCN(c2ccccc2)CC1,?,13µM*,-15%,0%
CCC1=C/C(=C/c2sc3ccccc3[n+]2CC)CC(C)(C)C1,15%,?,nt,-6%
COc1ccc(Cl)cc1NC(=O)CN1CCc2ccccc2C1,?,?,9%,-6%
OCCC1CN(Cc2cnc(-c3ccc(Cl)cc3)nc2)CCN1C1CCCCC1 (stereo not drawn),8%,10µM*,0%,0%
O=C(/C=C/c1ccc(Cl)c(C(F)(F)F)c1)N1CCN(c2ccccn2)CC1,8%,14%,-6%,-6%
SMILES,Pf growth 96h,Pf growth 48h,NS1 function inh,SARS PLpro yeast
CCOc1ccccc1OCCCOc1ccc([N+](=O)[O-])cc1Cl,10µM*,?,-91%,-33%
Cc1ccc(-c2nc(NC(=O)c3cc(C(C)(C)C)nn3C)sc2C)cc1Cl,2.1µM*,1.9µM*,-4%,2%
CC(C)c1ccc(C2=C(O)c3ccccc3C(=O)C2=O)cc1,164%,1.5µM*,-16%,-92%
Cc1nonc1OCCNc1ccc([N+](=O)[O-])cc1[N+](=O)[O-],49%,4%,12%,10%
CC(=O)c1ccc(OCC(=O)N2CCN(S(=O)(=O)c3ccc(Br)s3)CC2)cc1,?,?,nt,1%
CCCc1nnc(NC(=O)NCCN2C(=O)C3C4C=CC(C4)C3C2=O)s1 (stereo not drawn),15%,0%,5%,24%
O=C(/C=C/c1cccs1)N1CCC2(CC1)Oc1ccc(F)cc1C(=O)C21CC(c2ccccc2)=NO1 (stereo not drawn),9.3µM*,10µM*,9%,1%
CCOc1ccccc1CN1CCN(CC2=Cc3cc(OC)ccc3OC2)CC1CCO (stereo not drawn),?,9.3µM*,4%,0%
CCCCn1c(N)c(N(CCOC)C(=O)C2CCN(c3ncnc4sc(C)c(C)c34)CC2)c(=O)[nH]c1=O,12µM*,12µM*,nt,-2%
CC1CCN(CCCNC(=O)c2cc3c(=O)n(C)c4ccccc4c3n2C)CC1,7.4µM*,nt,-1%,0%
CCOC(=O)C1CCCN(c2c(Nc3cc(C)cc(C)c3)c(=O)c2=O)C1 (stereo not drawn),9.3µM*,nt,-1%,18%
COc1ccccc1N1CCN(C(=O)c2nn(-c3ccccc3OC)c(=O)c3ccccc23)CC1,?,9.3µM*,-10%,0%
N#Cc1ccc(Cl)cc1NC(=O)CNCc1cccs1,40%,4%[0.00184 µM],4%,0%
COc1cccc(NC(=S)N2CCN(S(=O)(=O)c3ccccc3)CC2)c1,?,?,7%,-2%
CCOC(=O)c1c(NC(=O)CN2CCN(C(=O)c3ccco3)CC2)sc2c1CCCC2,115%,3.7µM*,4%,-38%
O=C(CSCc1ccc(F)cc1)Nc1ccc(N2CCOCC2)cc1N1CCOCC1,13µM*,5.9µM*,nt,8%
Nc1ccccc1Oc1ncc(C(F)(F)F)cc1Cl,53%,5.2µM*,-9%,5%
CCN1CCN(C(=S)NC(C)c2ccccc2)CC1 (stereo not drawn),3.7µM*,7%,?,2%
CCCCn1c(SCc2ccc(Cl)cc2)nc2c1c(=O)[nH]c(=O)n2C,2%,6.6µM*,-14%,-3%
CCc1cccc(C)c1NC(=S)NCC1CCN(c2ccc(OC)cc2)C1 (stereo not drawn),-4%,3.3µM*,nt,-2%
COC(=O)c1ccccc1NC(=O)C(C)Oc1ccccc1 (stereo not drawn),1%,7.4µM*,-40%,-12%
O=C(COc1ccccc1)NCC(=O)N1CCCCCC1,-8%,4%,nt,2%
CNC(=O)CC1C(=O)N(c2ccc(Cl)cc2)C(=S)N1CCc1ccc(OC)c(OC)c1 (stereo not drawn),-5%,12µM*,2%,0%
COc1ccc(Nc2cc(C)nc3ccc(OC)cc23)cc1,-7%,?,8%,0%
COc1cccc(CC(NC(C)=O)C(=O)NC2CCN(C(=O)c3ccc(Cl)cc3)CC2)c1 (stereo not drawn),54%,1%,13%,9%
Cc1cccc(CS(=O)(=O)Cc2ccc(C(=O)NC3CCCCC3)o2)c1,55%,?,-18%,19%
COC(=O)c1sc(N)c(C(=O)OC)c1CSc1nnc(-c2ccccc2Cl)n1C,?,?,4%,2%
CCOC(=O)Cc1csc(NC(=O)c2ccc(S(=O)(=O)N3CCCCC3)cc2)n1,5.9µM*,32%,-8%,-1%
C=CCN1C=C2C(=O)C(C)(OC(=O)CCC(=O)OC)C(=O)C=C2C=C1C1CC1 (stereo not drawn),2.6µM*,7.4µM*,3%,-1%
